Laboratory results: paper PMC4336329 (PLoS ONE, 2015)
Screen size: about 310,000 compounds; about 2,200 (0.71%) showed an effect of 50% or more. Effects have a minus sign here. For the sample, strong results were picked, then their nearest neighbours and some compounds at random.

Target: human ether-à-go-go-related gene (hERG) potassium channel (human, UniProt Q12809)
Test: primary screen, population patch clamp on CHO cells stably expressing hERG; higher = less effect of the substance
Experimental: Briefly, Chinese hamster ovary (CHO) cells stably expressing the hERG channel were dislodged from tissue culture flasks and dispensed into PPC plates. […] During the recording, background leak currents were estimated by a 100 ms step to -80 mV from an initial holding potential of -70 mV and subtracted from the subsequent current measurement. The campaign was conducted in two phases using slight differences in recording protocol. In the first phase, the initial voltage pulse used a 100 ms step to -30 mV from a holding potential of -70 mV, a 2 s conditioning step to +25 mV, and a 2 s test step to -30 mV. During the second phase of the screen, the potential during the conditioning step was raised to +45 mV. In both phases of the campaign, a secondary voltage pulse was applied using the same parameters as the second phase initial pulse. The initial and secondary pulses were applied in the absence of compound, and upon application of 1 μM and 10 μM test concentrations. Small molecule effects on hERG current density were quantified by […].

human ether-à-go-go-related gene (hERG) potassium channel, sequence (Q12809 whole entry, looked up): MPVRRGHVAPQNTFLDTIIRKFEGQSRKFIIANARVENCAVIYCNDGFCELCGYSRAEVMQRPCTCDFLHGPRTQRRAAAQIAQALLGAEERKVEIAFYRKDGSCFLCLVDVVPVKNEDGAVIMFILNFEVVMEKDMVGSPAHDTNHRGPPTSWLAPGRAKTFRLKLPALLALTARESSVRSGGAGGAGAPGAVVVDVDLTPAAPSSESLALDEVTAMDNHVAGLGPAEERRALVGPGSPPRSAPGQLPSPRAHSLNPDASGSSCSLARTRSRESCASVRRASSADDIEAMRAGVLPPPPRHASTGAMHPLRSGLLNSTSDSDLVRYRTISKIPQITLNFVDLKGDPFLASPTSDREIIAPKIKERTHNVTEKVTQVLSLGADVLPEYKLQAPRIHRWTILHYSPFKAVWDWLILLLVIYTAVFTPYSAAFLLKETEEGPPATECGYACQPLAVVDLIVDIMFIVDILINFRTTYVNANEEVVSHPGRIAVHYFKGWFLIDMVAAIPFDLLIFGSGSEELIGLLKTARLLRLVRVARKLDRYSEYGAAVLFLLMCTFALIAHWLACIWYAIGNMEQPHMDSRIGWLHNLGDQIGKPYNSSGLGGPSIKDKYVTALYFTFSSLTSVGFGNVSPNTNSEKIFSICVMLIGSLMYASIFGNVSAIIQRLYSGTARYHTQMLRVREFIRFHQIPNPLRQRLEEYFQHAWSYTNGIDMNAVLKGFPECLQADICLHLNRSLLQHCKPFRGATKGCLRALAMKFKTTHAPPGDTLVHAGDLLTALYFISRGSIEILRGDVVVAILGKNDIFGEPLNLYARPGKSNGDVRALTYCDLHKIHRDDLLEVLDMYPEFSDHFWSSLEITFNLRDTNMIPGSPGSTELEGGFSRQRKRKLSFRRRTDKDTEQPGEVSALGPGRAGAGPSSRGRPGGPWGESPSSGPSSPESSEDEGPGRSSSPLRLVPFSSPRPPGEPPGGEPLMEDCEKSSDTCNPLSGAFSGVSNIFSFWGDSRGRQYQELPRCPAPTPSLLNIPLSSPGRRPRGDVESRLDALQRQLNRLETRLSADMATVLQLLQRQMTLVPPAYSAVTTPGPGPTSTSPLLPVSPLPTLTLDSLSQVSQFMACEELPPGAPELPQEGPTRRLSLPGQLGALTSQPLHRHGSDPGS

SMILES | hERG current change (%, negative = inhibition) at 1uM [%]
Cn1cc(/C=N/NC(=O)c2ccc(C#N)cc2F)c2ccccc21 | 12.6
CC1CCc2c(sc(NC(=O)C(=O)NCc3ccco3)c2C#N)C1 (stereo not drawn) | -63.6
CCN1CCN(CCCN(Cc2ccco2)C(=S)Nc2ccc(Cl)cc2)CC1 | -18.6
COc1ccc(CNC(=O)COC(=O)CC2CC3CCC2C3)cc1OC (stereo not drawn) | 6.66
O=[N+]([O-])c1cccc(Cl)c1CSc1ccccn1 | 11
COc1ccc(S(=O)(=O)NCC(c2cccnc2)N2CCN(c3ccccc3)CC2)cc1C (stereo not drawn) | -1.72
COc1ccc(NC(=O)CSc2nnc(-c3ccoc3C)n2CCc2ccccc2)cc1 | 1.36
CC(C)Cc1ccc(C(C)C(N)=NCCc2ccccc2)cc1.Cl (stereo not drawn) | -16
CCOc1cccc(CN2CCN(CCc3ccccc3)C(CCO)C2)c1O (stereo not drawn) | -20.1
CC(C)C(NC(=S)NCc1ccccc1)C(=O)O (stereo not drawn) | 12.7
Cc1ccc(CN2CCC(c3cc(-c4cccs4)n[nH]3)CC2)cc1 | -85.6
COc1ccc(CNCc2c(F)cccc2F)cc1OC.O=C(O)C(=O)O | 14.6
COc1ccc(CN2CCCC(C(=O)c3ccc(Cl)cc3)C2)c(O)c1 (stereo not drawn) | -21.3
CSc1oc(-c2cccs2)nc1S(=O)(=O)c1ccccc1 | 4.25
COc1cc(NS(C)(=O)=O)ccc1Nc1c2ccccc2nc2ccccc12.Cl | -59.7
COc1cc(O)c(C(CCN2CCCC2)c2ccc3c(c2)OCO3)c(OC)c1 (stereo not drawn) | -41.5
COc1ccc(C(=O)NC(=S)NCc2ccco2)cc1 | 15
COc1ccc(C(=O)C2CCCN(Cc3ccc(C)s3)C2)cc1OC (stereo not drawn) | -32.5
O=C(C1=C(O)C(=O)N(CCCN2CCOCC2)C1c1ccc(Cl)cc1)c1cc2ccccc2o1 (stereo not drawn) | 15.8
CCOC(=O)CSc1c(-c2ccc(Cl)cc2)[nH]c2ccccc12 | 1.02
O=C(Cc1ccc(F)cc1)Nc1c(C(=O)N2CCN(c3ncccn3)CC2)oc2ccccc12 | -8.61
CCOc1ccc(C(=O)CCC(=O)Nc2ccccc2C)cc1 | 12.5
Cn1c(=O)c2c(nc(N3CCOCC3)n2C)n(C)c1=O | -1.83
S=c1[nH]nc(-c2ccc(Cl)cc2)n1-c1ccc(Cl)cc1 | 9.56
O=C(NCC1CCCO1)c1cccc2ccccc12 (stereo not drawn) | 17.8
CCOC(=O)C1(Cc2ccccc2C(F)(F)F)CCN(C(C)CCn2cccn2)CC1 (stereo not drawn) | -40.8
Cc1c(C(=O)OC2CCCCC2)sc2nc[nH]c(=O)c12 | 16

SMILES | hERG current change (%, negative = inhibition) at 1uM [%]
CCCCNC(=O)N1CCN(Cc2ccc(F)cc2)CC1 | 9.29
Cc1ccc(OCC(O)CN2CCN(c3ccc(C)cc3)CC2)cc1 (stereo not drawn) | -3.83
O=C(COc1ccc(Br)cc1F)NC1CCN(Cc2ccccc2)CC1 | -64.8
CC1CCCN(CCCOc2ccc([N+](=O)[O-])cc2)C1.O=C(O)C(=O)O (stereo not drawn) | -77.4
COC(=O)c1ccc(SCc2cnc(Cl)s2)cc1 | 7.26
CCCN1CCC(=O)N([C@H](CSc2ccccc2)c2ccccc2)CC1 | -82.2
COC(=O)/C=c1/s/c(=C(\C#N)C(=O)NCc2ccco2)n(-c2ccccc2)c1=O | 14.8
CCC(C)N(C)Cc1cccc(C2(O)CCN(S(=O)(=O)c3ccc(F)cc3)CC2)c1 (stereo not drawn) | -30.8
Cc1cccc(-c2nc(CN3CCCC(C(=O)NC4CCCC4)C3)c(C)o2)c1 (stereo not drawn) | -26.4
CCOc1ccc(CNCCc2ccc3c(c2)OCO3)cc1 | -52.6
COc1ccc(C(=O)NC2CC2)cc1OC1CCN(Cc2ccc(F)cc2Cl)CC1 | -62
Cc1ccc(C(=O)N/C(=C\c2ccc(-c3cccc([N+](=O)[O-])c3)o2)C(=O)NCCCN(C)C)cc1 | -27.5
CCCCC(C(=O)O)C(C)CC(=O)Nc1cccc(C(=O)O)c1 (stereo not drawn) | 3.02
COC(=O)c1c(NC(=O)CSc2ncn[nH]2)sc(C)c1C | 11.2
CCCCN(C)C(=O)C1CCN(Cc2ccccn2)CC1.O=C(O)C(=O)O | 6.35
COc1ccc(C2C(C(=O)Nc3cccnc3)=C(C)Nc3nc(-c4cccs4)nn32)cc1 (stereo not drawn) | -2.21
COc1ccc(C(=O)C2CCCN(Cc3c[nH]c4ccccc34)C2)c(OC)c1 (stereo not drawn) | -58.8
COc1ccc(C2CC(C(F)(F)F)n3nc(C(=O)N(C)Cc4cn(C)nc4C)c(Cl)c3N2)cc1 (stereo not drawn) | -3.33
Cl.c1ccc2c(c1)N1CCN=C1N2CCN1CCCCC1 | 3.76
O=C(O)C(=O)O.O=[N+]([O-])c1cccc(OCCN2CCC(Cc3ccccc3)CC2)c1 | -23.6
CC1CCN(CCOCCOc2ccc(Br)cc2Cl)CC1.O=C(O)C(=O)O | -52
N#CCCn1cc(C(=O)Nc2ccc([N+](=O)[O-])cc2)c(-c2ccccc2)n1 | -67.8
CCCC/C(O)=C/c1nc2ccccc2[nH]c1=O | 1.79
COCCN1Cc2cc3cc(C)ccc3nc2SC1=Nc1ccc(OC)cc1 | 9.8
CCN1/C(=C2\C(=O)N(c3ccccc3)N=C2C)C=Cc2cc(C)ccc21 | -1.41
COc1ccccc1C(=O)Nc1ccnn1C1CCN(Cc2ccccc2OCCO)CC1 | -79.5
CN(CCCNC(=O)C1CCC(=O)N1Cc1ccccc1Cl)c1ccccc1 (stereo not drawn) | 19.2
